A selection: hits, their analogues and other compounds. The true share with any hit is near 17%.
HepG2 tox = HepG2 cytotoxicity, counter-screen for TGF-b inhibitors; HepG2 CAGA-GFP viability, ATP luminescence, 18 h; Potency, µM (highest dose often 46.1 µM), for inactives: at the highest dose activity change, negative = cytotoxicity, most hits filed as cytotoxic; 410,000 tested, 0.76% active; AID 588856
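HepG2 CAGA-GFP cells (1000/well, DMEM with 1% FBS) received compound, then TGF-beta at 500 pg/mL final, and were incubated 18 hours at 37 degrees C. Viability was read by CellTiter-Glo luminescence. Media-only wells were set as complete cell-killing and DMSO as no toxicity.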
S2 tox = reduces viability in counter-screen for ATXN expression inhibitors; 400,000 tested, 0.49% active; AID 651635; Potency, µM (highest dose often 56.7 µM), most hits filed as cytotoxic; S2 cells (HEK-293 line with an ATXN2-luciferase reporter) viability, CellTiter-Fluor protease fluorescence, 24 h; also: nearly all actives have a fitted effect of over 40% in size
TGFb inhibitor = TGF-b pathway inhibition. Potency, µM (series often up to 46.1 µM), for inactives: at the top dose activity, negative = inhibition, hits mostly inhibitors. AID 588855. HepG2 CAGA-GFP TGF-b/SMAD3 reporter, GFP fluorescence, 18 h; TGF-beta stimulated, 500 pg/mL final. 410,000 tested, 1.2% active; also: % is scaled to controls: 0 for no effect and ±100 for the full control effect; nearly all actives have a fitted effect of over 65% in size
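First, reporter cells (HEPG2 CAGA-GFP) rested 2 h at 37 degrees C. Next, compounds were pinned in and TGF-beta added to 500 pg/mL final. After 18 h, GFP was imaged per cell and summed per well.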
TDP1 cell CPT = DT40-hTDP1 cell growth loss with CPT; chicken DT40 Tdp1-/-;hTDP1 cells + 20 nM CPT, ATP luminescence, 48 h; Potency, µM (titrated, usually from 46.2 µM), inactives show at the highest dose activity change, negative = growth inhibition, usual class: inhibitors; 420,000 tested, 12% active; AID 686979; also: % is scaled to controls: 0 for no effect and ±100 for the full control effect; nearly all actives have a fitted effect of over 55% in size
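Cell growth measured by CellTiter-Glo luminescence after a minimum 48 h, 37 C compound exposure with 20 nM CPT in Tdp1-knockout DT40 cells stably expressing hTDP1, seeded 400/well; qHTS titration format.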
TDP1 cell noCPT = qHTS for Inhibitors of human tyrosyl-DNA phosphodiesterase 1 (TDP1): qHTS in cells in absence of CPT. Potency, µM (series often up to 46.2 µM), inactives show top-dose activity change, negative = growth inhibition, hits mostly inhibitors. AID 686978, 2013. 420,000 tested, 15% active. DT40 Tdp1-/- hTDP1 cells, no CPT, ATP luminescence, 48 h; also: % is scaled to controls: 0 for no effect and ±100 for the full control effect; nearly all actives have a fitted effect of over 55% in size
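Cells were dispensed at 400 per well, compounds added by pin tool, plates incubated ≥48 hr at 37 °C, then CellTiter-Glo added for 30 min at room temperature before luminescence reading. Line: DT40 Tdp1-/- complemented with hTDP1; camptothecin omitted.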
ATXN2 expr inh = reduces ATXN2 reporter expression in HEK-293 cells. HEK-293 ATXN2-luciferase reporter, luminescence, 24 h. 360,000 tested, 0.72% active. AID 1745845. Potency, µM (series often up to 57 µM), without a hit: at the highest dose activity change, negative = inhibition, most hits filed as inhibitors; also: % is scaled to controls: 0 for no effect and ±100 for the full control effect; nearly all actives have a fitted effect of over 55% in size
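qHTS (up to 57 uM final) was run with 24 h compound exposure of reporter cells at 37 °C. Each well was multiplexed: SteadyGlo luminescence measured ATXN2-luciferase expression after a fluorogenic Gly-Phe-AFC viability readout (25 uM final).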
The depositor's hits bear a star; i = inactive; ? = inconclusive; nt = no result shown; [ ] = remark or other dose. Calls follow the shape of the dose curve; as a rule, active = well fitted curve in the direction sought with a large enough effect; inconclusive = small, poorly fitted or top-dose-only effect, or another doubt; inactive = no such curve, though single readings can be large; an effect the other way counts as inactive or inconclusive. Potency is read from the fitted curve at half-maximal effect.

SMILES	HepG2 tox	S2 tox	TGFb inhibitor	TDP1 cell CPT	TDP1 cell noCPT	ATXN2 expr inh
CCOc1ccc(/C=C/[N+](=O)[O-])c2ccccc12	-92%	?	5µM*	2.9µM*	2.9µM*	25µM*
O=C(NC(=S)N1CCOCC1)c1cc2ccccc2o1	-8%	i	-8%	6.5µM*	12µM*	2%
Cc1cccc(Cn2cnc3c(cnn3C(C)(C)C)c2=O)c1	-66%	nt	?	nt	nt	nt
CC(NC(=O)c1nn(C)c2c1CSc1ccccc1-2)c1ccccc1 (configuration not stated)	-27%	nt	?	?	?	nt
Cc1ccc(C(C2=C(O)CC(C)(C)CC2=O)C2C(=O)CC(C)(C)CC2=O)s1 (configuration not stated)	-3%	i	-10%	-26%	-24%	1%
O=[N+]([O-])c1cc(-c2nc(-c3ccccn3)no2)ccc1NCc1ccccc1	-13%	i	?	-28%	-24%	37%
Cc1nnsc1S(=O)c1ccc(Cl)c(Cl)c1 (configuration not stated)	-9%	i	8%	10µM*	15µM*	nt
CN(C(=O)CSc1nc(C2CCCC2)nc2c1c(=O)n(C)c(=O)n2C)c1ccccc1	-3%	i	-13%	?	?	9%
O=C(CNc1cc(S(=O)(=O)N2CCOCC2)ccc1N1CCCC1)Nc1ccc(Cl)cc1	-22%	i	?	18µM*	18µM*	-8%
Cc1ccccc1OCc1nc2ccccc2c(=O)n1N	-1%	i	-4%	?	?	16%
O=C(C(=O)N1CCCc2ccccc21)N1CCCc2ccccc21	-5%	i	?	7%	?	-12%
O=c1cc(O)c2sc(Nc3ccc(Cl)c(F)c3)nc2[nH]1	32%	i	-30%	5.2µM*	4.6µM*	1%
COc1ccc(-c2nnc(SCc3ccc(C(=O)O)cc3)n2N)cc1	2%	i	-5%	-4%	-4%	-12%
Cc1c(CNCCCc2ccccc2)c(C(=O)O)c(C)n1Cc1ccccc1	-3%	?	1%	-20%	2%	5%[11.3 µM]
CCCCCCCCCCCCCCCC(C)C1=NCCN1 (configuration not stated)	-4%	nt	-1%	?	1%	nt
Cn1c(C(=O)N2CCN(Cc3ccccc3)CC2)cc2c(=O)n(C)c3ccccc3c21	-21%	i	-5%	18µM*	?	-12%
COc1ccc(-c2c(C)oc3ccc(C)cc23)cc1	-20%	i	-9%	-29%	0%	4%
Cc1cccc(C(=O)NCC(=O)N2CCN(S(=O)(=O)c3cc(C)ccc3C)CC2)c1	-22%	i	-17%	?	?	-19%
O=c1c2ccccc2nc(SCc2cccc(F)c2)n1Cc1ccco1	-15%	i	?	-15%	-19%	-15%
CCOc1ccc(NC(=O)c2sc3nc(-c4ccc(OC)cc4)cn3c2C)cc1	-26%	nt	2%	16µM*	7.3µM*	nt
C[C@H](NS(=O)(=O)c1ccc(Cl)cc1)C(=O)OCC(=O)c1ccc[nH]1	-6%	i	-4%	-4%	-16%	nt
NC(=O)C1CCN(C(=O)C2CCC(=O)N(CC3CCCCC3)C2)CC1 (configuration not stated)	0%	i	4%	2%	2%	-3%
O=C1CCNCCN1[C@H](CO)c1ccccc1	-37%	i	-8%	-4%	-4%	-1%
CCN(CC)CC(=O)Nc1ccc(-c2ccc(NC(=O)CN(CC)CC)c(OC)c2)cc1OC	16%	i	6%	13µM*	9.2µM*	4%[11.3 µM]
CCN(CC)CCn1c(NCc2ccc3c(c2)OCO3)nc2ccccc21	-17%	i	-9%	13µM*	16µM*	-7%
SMILES	HepG2 tox	S2 tox	TGFb inhibitor	TDP1 cell CPT	TDP1 cell noCPT	ATXN2 expr inh
N=c1c(S(=O)(=O)c2ccc(Br)cc2)cc2c(=O)n3ccccc3nc2n1Cc1ccco1	-64%	nt	7.9µM*	9.2µM*	6.5µM*	nt
CN(C)c1ccc(CC(=O)N2CCCCC2c2cc(C(=O)Nc3ccccc3)no2)cc1 (configuration not stated)	-32%	?	-11%	21µM*	26µM*	?
CC(C)C(=O)NC(Nc1cccc2cccnc12)C(Cl)(Cl)Cl (configuration not stated)	-38%	i	-22%	15µM*	13µM*	-12%
CCOc1ccc(N(CC(=O)NCC2CCCO2)S(=O)(=O)c2ccc(SC)cc2)cc1 (configuration not stated)	-23%	i	-19%	13µM*	-12%	-5%
COC(=O)[C@]12CCCCC=C1N(Cc1ccc(Cl)cc1Cl)C(=O)[C@H](CC(=O)NCc1ccc(C)o1)C2	nt	?	nt	?	16µM*	-24%
CC1=[N+](C)c2c(ccc3cccnc23)C1(C)C	-11%	nt	?	0.33µM*	1.8µM*	3µM*
Cn1c(CC(=O)Nc2ccccc2)cc2ccccc21	-19%	i	-19%	7.3µM*	?	27%
CCN(C[C@H]1N[C@@](CC)(C(=O)OC)[C@H]2C(=O)N(Cc3ccccc3)C(=O)[C@@H]12)S(=O)(=O)c1ccc(OC(F)(F)F)cc1	-3%	i	?	?	16µM*	0%
COc1cc2c(cc1OC)C1(Nc3c-2c(-c2ccccc2)nn3-c2ccccc2)C(=O)Nc2ccccc21 (configuration not stated)	-13%	i	16µM*	?	?	-17%
Cc1ccccc1NC(=O)Cn1c(=O)oc2cc(Br)ccc21	-18%	nt	-8%	?	13µM*	nt
CCOC(=O)Cc1csc(NC(=O)c2c(O)c3c(n(CC(C)C)c2=O)CCCC3)n1	-27%	i	-26%	21µM*	?	-9%
CSc1nc(C(=O)N2CCc3c(cnc(C)c3CNC(=O)c3ccc4c(c3)OCO4)C2)cs1	nt	?	nt	0.13µM*	0.16µM*	nt
COc1ccc(-c2nnc(SCC(=O)c3ccc([N+](=O)[O-])cc3)o2)cc1OC	0%	i	0%	nt	nt	13%
CC(=O)NC(c1cccc(F)c1)c1nc(-c2cc(F)cc(Cl)c2)cs1 (configuration not stated)	-28%	i	-2%	-25%	-30%	-20%

Screening results: PubChem, National Center for Advancing Translational Sciences (NCATS)
